PI4K2A block: blocks human PI4K2A kinase activity. 420,000 compounds, 0.13% hits. AID 1346378. activity change, negative = inhibition, % at 76.9 µM. purified PI4K2A, ADP-Glo luminescence, 1 h; active compounds read low. Q9BTU6; in the data active = activity change below about -50%; inconclusive = mostly about -30% to -49%;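 note: -100% = wells without enzyme as full effect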
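PI4K2A activity was measured by ADP-Glo luminescence: enzyme (4 ug/mL stock) and phosphatidylinositol (1.2 mM stock) in Tris pH 7.5/MgCl2/EGTA/Triton X-100 buffer were reacted with ATP (300 microM stock) for one hour at ambient temperature.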
rTrxR1 inhibitor: blocks rat thioredoxin reductase 1. O89049. recombinant rTrxR1, NADPH fluorescence consumption, selenite substrate. Potency, µM (series often up to 114 µM), without a hit: top-dose activity change, negative = inhibition, hits mostly inhibitors. 390,000 compounds, 1% hits; note: potency is the fitted concentration of half-maximal effect; nearly all actives have a fitted effect of over 65% in size
Target sequence (O89049 whole entry, looked up): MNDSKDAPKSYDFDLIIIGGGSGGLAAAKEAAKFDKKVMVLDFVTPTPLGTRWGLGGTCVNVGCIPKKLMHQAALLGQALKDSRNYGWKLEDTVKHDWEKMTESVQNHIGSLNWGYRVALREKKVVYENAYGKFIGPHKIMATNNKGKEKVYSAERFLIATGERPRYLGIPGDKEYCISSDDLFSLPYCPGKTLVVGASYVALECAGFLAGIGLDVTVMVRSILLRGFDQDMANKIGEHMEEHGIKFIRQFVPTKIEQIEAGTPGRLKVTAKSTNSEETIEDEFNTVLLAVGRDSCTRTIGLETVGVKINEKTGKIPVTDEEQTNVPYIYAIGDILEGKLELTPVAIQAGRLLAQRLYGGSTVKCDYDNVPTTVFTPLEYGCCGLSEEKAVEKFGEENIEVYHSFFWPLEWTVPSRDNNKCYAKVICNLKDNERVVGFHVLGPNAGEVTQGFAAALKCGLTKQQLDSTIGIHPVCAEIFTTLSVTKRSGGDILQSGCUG
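Rat TrxR1 (90 nM in the dispensed reagent) was pre-reduced with 400 uM NADPH for 5 min at room temperature, then incubated with compound for 15 min. After 400 uM selenite was added, NADPH fluorescence (Ex 340/Em 450 nm) was followed for 8 min.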
Coupling enz: inhibits coupling enzyme system, counter-screen for aldolase hits; coupling enzyme system counterscreen, AmpLite Red fluorescence; activity change, negative = inhibition, % at 58.2 µM, hits read low; 290,000 compounds, 0.67% hits; in the data active = activity change below about -30%
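Counterscreen of the coupled detection system alone, without aldolase: glyceraldehyde-3-phosphate coupling enzymes plus AmpLite Red readout. Compounds at 57.5 uM final, 10 min RT preincubation, 20 min RT reaction, fluorescence 525/598 nm.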
GALK inh: blocks human galactokinase activity; P51570; Purified GALK, Kinase-Glo residual ATP luminescence; Potency, µM (titrated, usually from 57.5 µM), inactives show top-dose activity change, negative = inhibition, hits mostly inhibitors; 270,000 compounds, 0.007% hits; AID 1868; note: potency is the fitted concentration of half-maximal effect
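ATP-depletion format; final 35 uM ATP, 100 uM D-galactose, 5 nM enzyme; pH 8.0 HEPES/Mg2+ buffer; 60 min RT; luminescence read 10 min after detection reagent.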
Giardia killer: Giardia lamblia killing | 340,000 compounds, 0.15% hits | activity change, % at 7.66 µM, hits read low | Giardia lamblia trophozoite viability; in the data active = activity change below about -80%; inconclusive = between about -30% and that limit;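 note: parasites exposed to compound for two days anaerobically before the ATP read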
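Giardia lamblia trophozoites (100 cells/well) were incubated with compounds for 48 h at 37 deg C under anaerobic conditions. Viability was read as ATP content by one-step luminescence after 15-30 min at room temperature.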
TrxR1 substrate: substrates of rat thioredoxin reductase 1 | Potency, µM (series often up to 114 µM), for the others: at the top dose activity change, negative = substrate turnover | purified TrxR1 substrate turnover, NADPH consumption readout | 390,000 compounds, 0.01% hits | O89049 | AID 588456; note: potency is the fitted concentration of half-maximal effect; nearly all actives have a fitted effect of over 50% in size
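Rat TrxR1, dispensed at 90 nM, was prereduced with 400 uM NADPH (final) for 5 min at ~22 deg C, then incubated with compound 15 min before 400 uM selenite. A first-read NADPH fluorescence drop versus no-compound background flagged substrates.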
The depositor's hits bear a star; ? = inconclusive; · = not tested or not shown; [ ] = dose if it differs, or a comment. A selection: hits, their analogues and other compounds. The true share with any hit is near 1.5%. Unless noted, calls come from the whole dose curve; as a rule, active = well fitted curve in the direction sought with a large enough effect; inconclusive = small, poorly fitted or top-dose-only effect, or another doubt; inactive = no such curve, though single readings can be large; an effect the other way counts as inactive or inconclusive. Unless noted, % is set by controls: 0 for no effect and ±100 for the full control effect.

SMILES	PI4K2A block	rTrxR1 inhibitor	Coupling enz	GALK inh	Giardia killer	TrxR1 substrate
O=C(c1ccc([N+](=O)[O-])cc1[N+](=O)[O-])N1CCCC1	1	7%	0	-2%	-27	-1%
O=C(N[C@@H]1CCCc2c1cnn2-c1ccc(F)cc1F)c1ccccn1	1	·	·	·	·	·
Cc1ccc(-n2c3nc(=O)[nH]c(=O)c-3cc3cc([N+](=O)[O-])ccc32)cc1	-16	-26%	-34*	-12%	-10	-16%
CC(C)(C)c1ccc(-c2nc3cc(NC(=O)c4cccc(Br)c4)ccc3o2)cc1	0	-2%	·	·	·	1%
C=CCNC(=O)N1CCc2nc(CCCC)c3c(c2C1)CO[C@@H](C)C3	·	·	0	·	·	·
CCC(=O)N(CCC(c1ccco1)c1ccccc1OC)Cc1cccs1 (centres undefined)	-3	35µM*	6	4%	-8	3%
COCC(C)NC(=O)CCS(=O)(=O)c1nc(-c2ccc(OC)cc2)cc(C(F)(F)F)n1 (centres undefined)	7	56µM*	-1	0%	-12	17%
Cc1oc2c(c1C(=O)c1ccccc1)C(=O)C(=O)c1ccccc1-2	-64*	62%[57.1 µM]	-78*	-9%	-1	?
CCCCNC(=O)CSc1nc2ccccc2c(=O)n1CCNC(C)=O	3	-14%	-1	0%	14	-5%
CC#CCN1c2ccccc2[C@]23C[C@@H](C(=O)OC)N(C(=O)CC(C)C)C2=NC(C(=O)OC)=C(C(=O)OC)[C@H]13	·	·	0	·	·	·
COc1cc(N)c(N)cc1OC	·	12%	·	·	·	7%
Cc1cccc(NC2=C/C(=N/S(=O)(=O)c3cccs3)c3ccccc3C2=O)c1	-2	-15%	3	1%	0	-13%
Cc1csc(N/N=C/c2ccc(O)c([N+](=O)[O-])c2)n1	-13	28µM*	-4	5%	-11	-23%
CC(CNC(=O)c1cc2ccccn2n1)c1ccccc1 (centres undefined)	-2	1%[57.1 µM]	·	·	·	-3%[57.1 µM]
Cc1ccc(-c2nn(CCC#N)cc2C=C(C#N)C#N)cc1	-3	7.9µM*	2	1%	-10	1%
COC(=O)c1ccc(OC)c(CN2CCCN(Cc3ccc(F)cc3)S2(=O)=O)c1	1	-7%[57.1 µM]	-31*	2%	1	-7%[57.1 µM]
CC(=O)n1cc(Nc2ccc([N+](=O)[O-])cc2)c2ccccc21	8	22%	1	4%	-3	8%
CC(=O)N1CC=C2C(C#N)=C(N)C(C#N)(C#N)[C@H](c3ccoc3)[C@H]2C1	3	14%[2.29 µM]	-6	-3%	1	10%[2.29 µM]
O=C(C1=C[C@@H]2[C@H]3C(=O)N(c4cccc(Cl)c4)C(=O)[C@H]3[C@@H](C(=O)c3ccc(Cl)cc3)N2C=C1)c1ccccc1	-5	50µM*	-2	3%	6	0%
CC(=O)C(C(C)=O)C1(O)C(=O)c2ccccc2C1=O	?	-5%	-30*	1%	4	-7%
CN(C)/C=C1/C=C(c2ccccc2)OC1=O	0	22µM*	-1	2%	-23	-3%
c1ccc(C2=Nn3c(Cn4nnc5ccccc54)nnc3SC2)cc1	2	30%[57.1 µM]	-14	6%	-3	-13%[57.1 µM]
O=C(CCCN1CCOCC1)c1ccc2c(c1)OCCO2	-3	8%	2	5%	13	10%
CN(C)c1ccc(-c2[nH][nH]c(=O)c2NC(=O)c2ccccn2)cc1	-64*	·	·	·	·	·
C/C(=N/Nc1ccc(C(=O)O)cc1)c1ccc(O)c(O)c1O	-7	-32%	-34*	-1%	-4	?
SMILES	PI4K2A block	rTrxR1 inhibitor	Coupling enz	GALK inh	Giardia killer	TrxR1 substrate
COc1ccc(S(=O)(=O)Nc2cc(SCC(=O)O)c(O)c3ccccc23)cc1	?	-25%	-47*	-5%	-8	-6%
CCOC(=O)C1=C(C)OC(N)=C(C(=O)OCC)C1c1ccncc1 (centres undefined)	-11	-5%	6	5%	1	0%
CC(=O)c1ccc(NC(=O)c2ccc([N+](=O)[O-])o2)cc1	-8	-22%	-4	0%	-101*	-9%
NS(=O)(=O)c1ccc(NC(=S)NC2CCCCCC2)cc1	-4	16µM*	0	0%	-7	-5%
N#CCc1nn2c3c(cnc2c1C#N)C(=O)CCC3	-7	25%[57.1 µM]	-32*	0%	6	8%[57.1 µM]
CN(C)C(=O)c1ccc(N=Nc2c(O)c3ccccc3[nH]c2=O)cc1	-14	-14%	·	·	-29	-8%

Assay outcomes (PubChem BioAssay)
